Experimental data reported in paper PMC8384837, “Expanding the binding specificity for RNA recognition by a PUF domain”.

Experiments:
Experiment in all cases: yeast three-hybrid, YBZ-1, SC-Leu-His + 0.5 mM 3-AT, 4 days
Settings in all cases: tags: N-Gal4 AD-HA kept; label: inside an RPR1-promoter hybrid RNA with tandem MS2 sites; ssRNA
[1] = molecular target: PUM1 PUF domain R1-KKD (Homo sapiens, UniProt Q14671 828-1176, S863K;R864K;Q867D)
How it was run: (§1)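 Repeat regions from input (SC-Leu) and selection (SC-Leu-His + 0.5 mM 3-AT) plates were PCR-amplified and Illumina-sequenced after four days of growth. The cells were strain YBZ-1 with a LexA–MS2 coat fusion and a HIS3 reporter, co-expressing Pumilio-1 PUF domain libraries and matching RNA elements from a centromeric plasmid. The interaction score is the log change in variant frequency from input to selection, taken in log2 with a pseudocount of 1 for absent variants.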

[2] = molecular target: PUM1 PUF domain R1-GWK (Homo sapiens, UniProt Q14671 828-1176, S863G;R864W;Q867K)
How it was run: as §1

[3] = molecular target: PUM1 PUF domain R7-ERR (Homo sapiens, UniProt Q14671 828-1176, S1079E;N1080R;E1083R)
How it was run: as §1

[4] = molecular target: PUM1 PUF domain R4-SPQ (Homo sapiens, UniProt Q14671 828-1176, N971S;H972P)
How it was run: as §1

[5] = molecular target: T1, PUM1 PUF domain R6-VFL (Homo sapiens, UniProt Q14671 828-1176, N1043V;Y1044F;Q1047L)
T1 sequence: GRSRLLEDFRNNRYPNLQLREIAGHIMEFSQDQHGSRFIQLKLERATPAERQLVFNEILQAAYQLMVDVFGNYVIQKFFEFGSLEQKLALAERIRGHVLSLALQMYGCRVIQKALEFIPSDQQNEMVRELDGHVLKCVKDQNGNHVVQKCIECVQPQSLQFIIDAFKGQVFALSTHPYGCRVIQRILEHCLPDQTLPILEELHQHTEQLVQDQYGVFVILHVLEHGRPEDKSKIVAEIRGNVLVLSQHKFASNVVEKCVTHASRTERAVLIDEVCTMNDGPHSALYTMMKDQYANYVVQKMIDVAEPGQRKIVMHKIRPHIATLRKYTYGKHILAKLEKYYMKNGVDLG
How it was run: as §1

[6] = molecular target: PUM1 PUF domain R5-PHQ (Homo sapiens, UniProt Q14671 828-1176, C1007P;R1008H)
How it was run: as §1

[7] = molecular target: PUM1 PUF domain R5-NVR (Homo sapiens, UniProt Q14671 828-1176, C1007N;R1008V;Q1011R)
How it was run: as §1

[8] = molecular target: PUM1 PUF domain R4-NCG (Homo sapiens, UniProt Q14671 828-1176, H972C;Q975G)
How it was run: as §1

In the case of “GGCUAGAACUAGUGGAUCCCCCGGCGCCCGGCGGCUCGAGCCCGGGUAAGUGUAAAUUGUCUGCAUGCCGCCGGGCGCCAUGCCUGCAGGUCGACUCUAGAAAACAUG”, the binding signal [1] is reported as 3.36 log2 enrichment (interaction score) and the binding signal [2] is reported as 3.01 log2 enrichment (interaction score).
For “GGCUAGAACUAGUGGAUCCCCCGGCGCCCGGCGGCUCGAGCCCGGGUAAGUGUAAAUCGUCUGCAUGCCGCCGGGCGCCAUGCCUGCAGGUCGACUCUAGAAAACAUG”, the binding signal [2] was 3.6 log2 enrichment (interaction score).
In the case of “GGCUAGAACUAGUGGAUCCCCCGGCGCCCGGCGGCUCGAGCCCGGGUAAGUCUAAAUAGUCUGCAUGCCGCCGGGCGCCAUGCCUGCAGGUCGACUCUAGAAAACAUG”, the binding signal [3] is reported as 1.25 log2 enrichment (interaction score).
For “GGCUAGAACUAGUGGAUCCCCCGGCGCCCGGCGGCUCGAGCCCGGGUAAGUUUAAAUAGUCUGCAUGCCGCCGGGCGCCAUGCCUGCAGGUCGACUCUAGAAAACAUG”, the binding signal [3] was 3.08 log2 enrichment (interaction score).
With “GGCUAGAACUAGUGGAUCCCCCGGCGCCCGGCGGCUCGAGCCCGGGUAAGUGUAAAUAGUCUGCAUGCCGCCGGGCGCCAUGCCUGCAGGUCGACUCUAGAAAACAUG” the binding signal [4] was 3.02 log2 enrichment (interaction score), the binding signal [5] was 1.07 log2 enrichment (interaction score) and the binding signal [6] was 3.63 log2 enrichment (interaction score).
In the case of “GGCUAGAACUAGUGGAUCCCCCGGCGCCCGGCGGCUCGAGCCCGGGUAAGUGUUAAUAGUCUGCAUGCCGCCGGGCGCCAUGCCUGCAGGUCGACUCUAGAAAACAUG”, the binding signal [7] is reported as 4.09 log2 enrichment (interaction score).
With “GGCUAGAACUAGUGGAUCCCCCGGCGCCCGGCGGCUCGAGCCCGGGUAAGUGUCAAUAGUCUGCAUGCCGCCGGGCGCCAUGCCUGCAGGUCGACUCUAGAAAACAUG” the binding signal [7] was 2.77 log2 enrichment (interaction score).
In the case of “GGCUAGAACUAGUGGAUCCCCCGGCGCCCGGCGGCUCGAGCCCGGGUAAGUGUAUAUAGUCUGCAUGCCGCCGGGCGCCAUGCCUGCAGGUCGACUCUAGAAAACAUG”, the binding signal [8] is reported as 3.59 log2 enrichment (interaction score).
